Assay outcomes from PubChem BioAssay.
VACV mCherry inh: qHTS for Stage-Specific Inhibitors of Vaccinia Orthopoxvirus: mCherry Reporter Primary qHTS | Vaccinia virus mCherry reporter infection, fluorescence | Potency, µM (doses to about 36.5 µM), without a hit: at the top dose activity change, negative = inhibition, actives largely listed as inhibitors | 310,000 tested, 0.63% active | AID 720579, 2013; calls by dose curve; tested in A549 cells; note: nearly all actives have a fitted effect of over 35% in size
HCV inh: qHTS Assay for Inhibitors of Hepatitis C Virus (HCV). 340,000 tested, 3.4% active. Potency, µM (top dose mostly 41.8 µM), for inactives: at the top dose activity change, negative = inhibition, hits mostly inhibitors. Huh7.5.1 HCVcc-Cre infection, luciferase reporter, 44 h; active = well fitted inhibition curve with a large enough effect; inconclusive = small, poorly fitted or top-dose-only effect, or another doubt; inactive = no such curve, though single readings can be large or run the other way
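Reporter virus HCVcc-Cre (~0.5 moi) infects cells exposed to compound; seeding density 1,000 cells/well with 4 h settling beforehand. Luminescence, 15 sec read, taken 44 h post-infection following a 15 min RT substrate incubation.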
VACV Venus inh: qHTS for Stage-Specific Inhibitors of Vaccinia Orthopoxvirus: Venus Reporter Primary qHTS; Vaccinia virus Venus reporter expression, fluorescence; Potency, µM (series often up to 36.5 µM), inactives show at the top dose activity change, negative = inhibition, hits mostly inhibitors; 330,000 tested, 0.46% active; AID 720580, 2013; calls by dose curve; tested in A549 cells; note: nearly all actives have a fitted effect of over 30% in size
* marks the source's active call; other numbers are inactive results; i = inactive; ? = inconclusive; . = no result shown; ! = not confirmed by another sample; [ ] = remark or other dose. A selection: hits, their analogues and other compounds. The true share with any hit is near 3.3%. % is set by controls: 0 for no effect and ±100 for the full control effect; potency is the fitted concentration of half-maximal effect.

SMILES	VACV mCherry inh	HCV inh	VACV Venus inh
CCN1CCN(C2=C(NS(=O)(=O)c3ccccc3)C(=O)c3ccccc3C2=O)CC1	.	11.2µM*	.
O=C(Nc1ccc2oc(-c3cccnc3)nc2c1)c1ccco1	-14.4%[1.46 µM]	-4.2%	-22.5%
Cc1ccc2nc(N(CCCN(C)C)C(=O)c3cc(-c4cccs4)nc4ccccc34)sc2c1	.	11.2µM*	.
CCOc1ccccc1NC(=O)CSc1nc2ccccc2c(=O)n1CC1CCCO1 (stereo not drawn)	-7.0%	-22.2%	0.9%
Cc1cc(NC(c2cccnc2)c2ccc3cccnc3c2O)no1 (stereo not drawn)	.	2.51µM*	15.8µM*
Cc1cc(C)c(S(=O)(=O)NCC(c2ccco2)S(=O)(=O)c2cccs2)c(C)c1 (stereo not drawn)	-9.8%	.	-15.1%
CCCCOc1cccc(C(=O)N(Cc2ccc(Br)o2)C2CCS(=O)(=O)C2)c1 (stereo not drawn)	-4.5%	.	-15.2%
COc1ccc(-c2cc(C)cc3c2OC(CNC(=O)c2cc(C(C)C)on2)C3)nn1 (stereo not drawn)	-7.2%	.	5.4%
CCCCCCN1C=C/C(=C\C=C(C#N)C#N)c2ccccc21	20.6%	?	33.2%
Cc1cc(C)cc(-c2nnc(SCC(=O)N3CCN(C(=O)c4ccco4)CC3)o2)c1	8.91µM*	?	?
O=C(Nc1ccc(NC(=O)c2ccc(Cl)c(S(=O)(=O)N3CCOCC3)c2)cc1)c1ccccc1	-13.7%	?	-19.7%
O=C(COc1ccccc1C(=O)Nc1ccccc1F)Nc1ccc(Br)cc1	-20.8%	.	-14.8%
COc1ccc(/C=C/c2nc(C#N)c(N3CCC(C)CC3)o2)cc1OC	-11.9%	.	-19.2%
Cn1c(-c2ccncc2)nc2cc(C(=O)N[C@H]3CCCCNC3=O)cc(NC(=O)C3CCC3)c21	-13.4%	.	-11.9%
Clc1ccccc1Nc1nc(-c2ccncc2)nc2ccccc12	.	7.08µM*	.
CC(=O)N1CCc2c(sc3c2c(=O)n(-c2ccccc2Cl)c(=O)n3Cc2cccc(C)c2)C1	-21.9%	.	-3.5%
C=CCn1c(COc2ccccc2F)nnc1SCC(=O)Nc1cc2oc3ccccc3c2cc1OC	.	7.08µM*	?
CC(C)(C)OC(=O)C[C@@H]1C/C=C\C[C@@H](CC(=O)NCCO)C(=O)NC[C@@H](c2ccccc2)OC1=O	i	5.2%	-7.2%
Cc1ccc(NC(=O)c2ccc(=O)[nH]n2)cc1C	-14.4%	-2.6%	5.9%
Oc1c(C(Nc2ccccn2)c2ccccc2)ccc2cccnc12 (stereo not drawn)	11.2µM*	.	?
O=C(CSc1n[nH]c(-c2ccccc2Cl)n1)NCc1ccc(F)cc1	-6.0%	.	-14.2%
Cc1cc(-c2sccc2Br)nc(-n2cccc2)n1	2.7%	12.6µM*	-3.6%
CC1(C)COCN1S(=O)(=O)c1ccc(C(=O)Nc2nnc(-c3ccc(Cl)s3)o2)cc1	?	2µM*	?
C=CCN(CC=C)C(=O)COn1nnc2ccc(S(=O)(=O)N3CCOCC3)cc21	-2.6%	0.3%	-9.0%
O=C(NCC1Cc2cccc(-c3cnccn3)c2O1)c1ccc2c(c1)OCCO2 (stereo not drawn)	-13.7%	.	-8.3%
SMILES	VACV mCherry inh	HCV inh	VACV Venus inh
O=C(Nc1nc(-c2ccccc2Cl)cs1)c1cccnc1	.	31.6µM*	.
CCOc1ccccc1-c1nc(-c2cc3ccccc3nc2OC)no1	.	11.2µM*	-22.5%
CC1CCCCN1C(=O)c1cnn2c1NC(=C1CC1)C=C2C(F)F (stereo not drawn)	i	.	-10.6%
CCC1C(=O)NCCN1Cc1ccc2c(c1)CN(Cc1ccc(OC)cc1OC)CCO2 (stereo not drawn)	-10.2%	.	1.2%
O=C(NC(=S)NNC(=O)c1ccccc1O)c1cccs1	?	8.91µM*	-0.7%
COc1ccc(C(CNC(=O)c2c(C)nn(Cc3ccc(C)cc3)c2Cl)N2CCOCC2)cc1 (stereo not drawn)	-19.9%	?	-12.5%
Cc1cccc(N(C)C(=O)CCS(=O)(=O)c2ccc3c(c2)oc(=O)n3C)c1	-0.7%	.	3.6%
CCOC(=O)c1ccc(S(=O)(=O)Nc2ccc3cn[nH]c3c2)cc1	.	11.2µM*	.
O=C(Nc1cccc(NC(=O)c2cccs2)c1)c1ccc2c(c1)OCO2	?	?	-25.7%
O=C(N/N=C/c1ccccc1F)C(=O)N1CCCCCC1	-12.6%	5.5%	3.3%
CCOCc1c(C(=O)Nc2ccc(OC)nc2)oc2ccccc12	6.0%	-0.4%	-4.3%
CC1(C)CC[C@]2(C(=O)O)C(O)C[C@@]3(C)C(=CCC4[C@@]5(C)CCC(O)C(C)(C)C5CC[C@@]43C)C2C1 (stereo partly drawn)	i	.	0.0%
O=C(NCCN1CCOCC1)c1ccc(Cl)c([N+](=O)[O-])c1	-19.6%	-1.1%	-2.2%
CCn1c(SCc2ccccc2Cl)nc(=O)c2c(C(=O)OC)cc(C3CC3)nc21	-15.5%	.	-11.4%
O=C(NCc1nnc2n1CCN(Cc1cccc(C(F)(F)F)c1)CC2)c1ccncc1	-10.1%	.	-7.1%
COc1ccccc1CCNCc1ccc(OC)c(OCc2ccccc2)c1	.	10µM*	.
COc1cccc(CN(C)CC(=O)Nc2cccc(S(=O)(=O)N(C)c3ccccc3)c2)c1OC	-25.3%	?	-14.2%
Cn1cc(CN2CCC(C(=O)Nc3ccc(Oc4ccccc4F)cc3)CC2)cn1	.	11.2µM*	.
COc1ccc2c(C)c(CC(=O)NCCc3ccc(Cl)cc3)c(=O)oc2c1C	3.4%	.	7.9%
CCOC(=O)N1CCN(C(=O)c2ccc3nc(N4CCC(C)CC4)sc3c2)CC1	.	-20.4%	?
Cn1c(=O)c2c(nc(CN3CCN(c4ccccc4)CC3)n2CCCc2ccccc2)n(C)c1=O	-12.4%	18.1%	-9.2%
CC(C)CCNC(=O)CCn1nc(-c2ccc(Cl)cc2)ccc1=O	.	13.8%	.
Cc1nc2ncccn2c1-c1csc(NCc2ccco2)n1	-12.4%	?	-20.4%
CC1CCc2sc(C(=O)N(C)CC(=O)Nc3ccc(N4CCOCC4)cc3)cc2C1 (stereo not drawn)	-17.5%	0.1%	-10.3%
COc1cc(C(=O)Nc2ccc(S(=O)(=O)NC(C)(C)C)cc2)cc(OC)c1OC	.	12.6µM*	.
SMILES	VACV mCherry inh	HCV inh	VACV Venus inh
CCn1c(COc2ccc(=O)n(-c3ccccc3)n2)nnc1SC	-1.0%	17.9%	-9.4%
Oc1c(C(c2ccccn2)N2CCC(Cc3ccccc3)CC2)cc(Cl)c2cccnc12 (stereo not drawn)	?	17.8µM*	?
Cc1ccc(C(=O)CC2(O)C(=O)N(CCc3ccccc3)c3ccc(Cl)cc32)cc1 (stereo not drawn)	?	.	-15.1%
COc1ccc(C#Cc2c(-c3ccccc3)n(C)c3ccccc23)cc1	-15.6%	?	-22.3%
COc1cc(NC(=O)c2cccc3c2C(=O)N(C2CCCCC2)C3)cc(OC)c1OC	-8.2%[7.34 µM]	6.31µM*	-7.4%[7.34 µM]
Cc1noc(C)c1CC(=O)NCC1Cc2cc(-c3cccc(OC(F)(F)F)c3)ccc2O1 (stereo not drawn)	-24.2%	.	-16.1%
O=C(Nc1nc2ccccc2[nH]1)C1CCCC1	i	-3.5%	-18.5%
O=C(Nc1ccc2oc(-c3ccccc3)nc2c1)c1ccncc1	.	10µM*	-6.5%
COc1cc(-c2ccc(Cl)cn2)cc2c1OCCN(C(=O)c1ccccc1-n1cccn1)C2	-19.6%	.	-9.0%
COc1cc(OC)cc(C(=O)NC2CCN(CCCOc3ccccc3)CC2)c1	.	-18.5%	.
Cc1nc(N)sc1-c1csc(NCc2ccccc2)n1	-7.7%	-26.2%	-1.8%
